Results published in the supplement of paper PMC10849652.
About 8,800 targets were measured; listed, in parts, are those with a hit and a random draw of the rest. About 0.5% of all pairs of compound and target were hits. Values without a mark were called inactive.

Experiments:
Assay in all cases: log2 fold change, soluble protein after heating vs DMSO (PISA); higher = thermal stabilisation; K562 lysate, 10 uM; active = over 0.2 and 3.5 SD of the protein, either way, in both replicates (recomputed)
[1] = compound: NCC(=O)Nc1ccc(-n2nc(C(F)(F)F)cc2-c2ccc3c(ccc4ccccc43)c2)cc1
How it was run: (§1)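 Log-two fold change in thermal stability relative to solvent controls is reported from duplicates. For each sample, crude K562 extract from dounce-homogenised pellets in PBS pH 7.4 with 1 mM MgCl2, at 1 mg/mL protein, was treated with 10 μM compound for 30 min. Aliquots heated for 3 min across 48°C-58°C were pooled, brought to 0.5% NP-40 at 4°C and cleared at 21,000xg for 90 min. The supernatant was quantified by TMTpro 16plex LC-MS/MS with channel sums equalised.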

[2] = compound: O=C(CCCCCCC(=O)Nc1ccccc1)NO [vorinostat]
How it was run: as §1

[3] = compound: O=C(O)c1ccc2c(c1)nc(Nc1cccc(Cl)c1)c1ccncc12 [silmitasertib]
How it was run: as §1

[4] = compound: O=C1NC(=O)C(c2cnc3ccccn23)=C1c1cn2c3c(cc(F)cc13)CN(C(=O)N1CCCCC1)CC2
How it was run: as §1

[5] = compound: c1cn2cc(-c3ccc4cn[nH]c4c3)nc(Nc3ccc(N4CCOCC4)cc3)c2n1 [entospletinib]
How it was run: as §1

Chain of UniProt P28161 (P28161 whole entry, looked up): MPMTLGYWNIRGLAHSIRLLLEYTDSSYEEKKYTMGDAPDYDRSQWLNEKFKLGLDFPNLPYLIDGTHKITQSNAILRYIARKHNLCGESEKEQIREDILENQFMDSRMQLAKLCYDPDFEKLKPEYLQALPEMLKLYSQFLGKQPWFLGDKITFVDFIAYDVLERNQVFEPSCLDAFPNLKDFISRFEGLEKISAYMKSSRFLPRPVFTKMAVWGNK
Chain of UniProt Q9H0C8 (Q9H0C8 whole entry, looked up): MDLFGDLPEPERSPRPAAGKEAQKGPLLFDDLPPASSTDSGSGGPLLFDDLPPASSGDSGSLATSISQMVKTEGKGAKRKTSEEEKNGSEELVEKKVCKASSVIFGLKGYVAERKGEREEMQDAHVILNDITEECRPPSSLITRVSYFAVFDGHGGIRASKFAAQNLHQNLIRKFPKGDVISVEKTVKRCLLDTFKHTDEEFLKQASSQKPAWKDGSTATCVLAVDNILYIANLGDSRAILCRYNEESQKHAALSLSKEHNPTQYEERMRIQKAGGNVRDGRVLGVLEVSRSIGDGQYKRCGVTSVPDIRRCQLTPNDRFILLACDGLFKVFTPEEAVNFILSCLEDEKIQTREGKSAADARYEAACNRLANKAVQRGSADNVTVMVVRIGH
Chain of UniProt Q9Y4H2 (Q9Y4H2 whole entry, looked up): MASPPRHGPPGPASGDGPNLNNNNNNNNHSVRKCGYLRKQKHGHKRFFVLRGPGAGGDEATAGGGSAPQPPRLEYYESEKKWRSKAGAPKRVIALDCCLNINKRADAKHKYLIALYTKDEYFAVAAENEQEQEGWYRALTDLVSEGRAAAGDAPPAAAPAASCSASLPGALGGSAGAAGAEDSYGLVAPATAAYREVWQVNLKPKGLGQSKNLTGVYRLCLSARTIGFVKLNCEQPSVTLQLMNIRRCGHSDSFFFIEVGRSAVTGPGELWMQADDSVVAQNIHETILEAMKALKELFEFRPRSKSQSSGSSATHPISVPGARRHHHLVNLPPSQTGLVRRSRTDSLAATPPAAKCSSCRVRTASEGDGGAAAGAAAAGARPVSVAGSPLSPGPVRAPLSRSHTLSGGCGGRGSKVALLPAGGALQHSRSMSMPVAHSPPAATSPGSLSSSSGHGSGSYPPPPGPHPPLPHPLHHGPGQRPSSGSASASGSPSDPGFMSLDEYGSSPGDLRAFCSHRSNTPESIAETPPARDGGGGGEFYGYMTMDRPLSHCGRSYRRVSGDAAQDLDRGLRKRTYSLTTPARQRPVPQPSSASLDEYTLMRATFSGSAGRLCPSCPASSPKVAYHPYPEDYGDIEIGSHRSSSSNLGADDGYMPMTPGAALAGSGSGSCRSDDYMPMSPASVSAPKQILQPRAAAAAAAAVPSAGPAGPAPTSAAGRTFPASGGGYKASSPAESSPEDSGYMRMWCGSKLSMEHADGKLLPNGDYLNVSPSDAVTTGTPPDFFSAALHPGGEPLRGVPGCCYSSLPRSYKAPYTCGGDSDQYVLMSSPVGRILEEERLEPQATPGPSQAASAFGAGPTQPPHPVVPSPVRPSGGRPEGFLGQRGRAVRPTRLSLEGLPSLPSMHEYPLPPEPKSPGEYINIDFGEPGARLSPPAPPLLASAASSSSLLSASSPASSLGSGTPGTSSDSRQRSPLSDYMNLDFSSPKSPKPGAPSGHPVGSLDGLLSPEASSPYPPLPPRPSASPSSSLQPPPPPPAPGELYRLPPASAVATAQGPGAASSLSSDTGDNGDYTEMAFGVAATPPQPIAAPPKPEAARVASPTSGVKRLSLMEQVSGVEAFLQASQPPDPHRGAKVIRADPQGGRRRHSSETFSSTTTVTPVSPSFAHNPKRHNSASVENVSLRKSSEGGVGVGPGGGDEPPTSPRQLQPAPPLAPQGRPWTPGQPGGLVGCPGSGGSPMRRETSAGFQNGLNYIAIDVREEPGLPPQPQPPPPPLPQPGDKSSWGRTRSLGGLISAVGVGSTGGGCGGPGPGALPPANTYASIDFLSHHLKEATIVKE
Chain of UniProt Q9Y6M1 (Q9Y6M1 whole entry, looked up): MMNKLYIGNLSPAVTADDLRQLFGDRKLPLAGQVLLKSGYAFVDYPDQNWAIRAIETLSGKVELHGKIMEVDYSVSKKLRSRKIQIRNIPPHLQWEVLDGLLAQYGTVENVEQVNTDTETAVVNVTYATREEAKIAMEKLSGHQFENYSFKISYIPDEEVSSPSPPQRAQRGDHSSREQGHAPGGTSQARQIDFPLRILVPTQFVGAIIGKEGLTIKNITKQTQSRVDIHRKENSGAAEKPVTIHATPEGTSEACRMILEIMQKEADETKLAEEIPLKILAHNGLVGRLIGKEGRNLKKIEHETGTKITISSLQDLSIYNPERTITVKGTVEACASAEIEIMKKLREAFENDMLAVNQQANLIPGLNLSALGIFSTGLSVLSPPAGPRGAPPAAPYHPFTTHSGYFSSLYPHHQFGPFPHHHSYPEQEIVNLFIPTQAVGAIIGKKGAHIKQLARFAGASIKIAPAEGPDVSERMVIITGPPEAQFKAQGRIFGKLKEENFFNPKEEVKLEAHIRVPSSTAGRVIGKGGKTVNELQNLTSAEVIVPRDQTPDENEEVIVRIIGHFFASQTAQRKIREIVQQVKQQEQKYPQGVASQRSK
Chain of UniProt P52272 (P52272 whole entry, looked up): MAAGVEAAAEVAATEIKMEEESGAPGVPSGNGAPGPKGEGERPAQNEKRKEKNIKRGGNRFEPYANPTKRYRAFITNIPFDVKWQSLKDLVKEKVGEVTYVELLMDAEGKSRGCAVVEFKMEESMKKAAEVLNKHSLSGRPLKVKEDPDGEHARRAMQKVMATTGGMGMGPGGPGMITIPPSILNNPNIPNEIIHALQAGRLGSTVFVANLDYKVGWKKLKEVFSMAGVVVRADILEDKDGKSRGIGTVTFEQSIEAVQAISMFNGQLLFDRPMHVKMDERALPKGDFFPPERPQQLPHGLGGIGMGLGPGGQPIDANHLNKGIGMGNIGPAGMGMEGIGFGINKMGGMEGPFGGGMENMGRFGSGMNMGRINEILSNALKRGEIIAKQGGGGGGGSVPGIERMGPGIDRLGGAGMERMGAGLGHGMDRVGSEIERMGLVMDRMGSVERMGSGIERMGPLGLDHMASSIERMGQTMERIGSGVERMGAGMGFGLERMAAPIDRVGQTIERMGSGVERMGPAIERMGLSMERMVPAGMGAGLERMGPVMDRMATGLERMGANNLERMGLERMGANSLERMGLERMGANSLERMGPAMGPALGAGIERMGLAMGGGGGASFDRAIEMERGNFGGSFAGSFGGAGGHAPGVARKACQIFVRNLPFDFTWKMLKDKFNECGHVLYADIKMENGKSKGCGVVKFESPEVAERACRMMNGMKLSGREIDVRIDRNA
Chain of UniProt P52789 (P52789 whole entry, looked up): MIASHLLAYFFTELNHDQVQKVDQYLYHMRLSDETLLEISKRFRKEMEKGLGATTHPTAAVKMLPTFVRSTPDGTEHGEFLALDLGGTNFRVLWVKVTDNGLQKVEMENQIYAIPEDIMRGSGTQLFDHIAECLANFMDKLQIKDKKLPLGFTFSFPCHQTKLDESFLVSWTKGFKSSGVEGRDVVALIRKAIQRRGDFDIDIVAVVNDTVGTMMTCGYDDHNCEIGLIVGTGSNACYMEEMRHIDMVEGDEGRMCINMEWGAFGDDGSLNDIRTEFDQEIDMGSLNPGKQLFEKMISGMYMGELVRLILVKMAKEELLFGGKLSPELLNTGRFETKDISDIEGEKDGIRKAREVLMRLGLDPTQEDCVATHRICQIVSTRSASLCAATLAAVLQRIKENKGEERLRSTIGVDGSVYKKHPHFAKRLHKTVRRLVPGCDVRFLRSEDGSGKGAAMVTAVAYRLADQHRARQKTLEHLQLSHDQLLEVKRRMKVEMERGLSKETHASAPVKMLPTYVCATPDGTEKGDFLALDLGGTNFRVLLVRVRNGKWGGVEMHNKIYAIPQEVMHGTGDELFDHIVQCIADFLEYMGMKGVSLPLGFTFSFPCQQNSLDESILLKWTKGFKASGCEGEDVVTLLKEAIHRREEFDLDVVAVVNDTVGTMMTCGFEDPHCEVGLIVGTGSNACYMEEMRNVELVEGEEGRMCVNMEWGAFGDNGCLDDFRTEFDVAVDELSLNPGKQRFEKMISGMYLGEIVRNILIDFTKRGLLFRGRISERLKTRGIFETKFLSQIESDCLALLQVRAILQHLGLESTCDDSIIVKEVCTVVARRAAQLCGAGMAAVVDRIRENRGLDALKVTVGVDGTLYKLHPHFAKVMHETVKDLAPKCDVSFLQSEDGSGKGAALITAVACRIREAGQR
Chain of UniProt Q8NEC7 (Q8NEC7 whole entry, looked up): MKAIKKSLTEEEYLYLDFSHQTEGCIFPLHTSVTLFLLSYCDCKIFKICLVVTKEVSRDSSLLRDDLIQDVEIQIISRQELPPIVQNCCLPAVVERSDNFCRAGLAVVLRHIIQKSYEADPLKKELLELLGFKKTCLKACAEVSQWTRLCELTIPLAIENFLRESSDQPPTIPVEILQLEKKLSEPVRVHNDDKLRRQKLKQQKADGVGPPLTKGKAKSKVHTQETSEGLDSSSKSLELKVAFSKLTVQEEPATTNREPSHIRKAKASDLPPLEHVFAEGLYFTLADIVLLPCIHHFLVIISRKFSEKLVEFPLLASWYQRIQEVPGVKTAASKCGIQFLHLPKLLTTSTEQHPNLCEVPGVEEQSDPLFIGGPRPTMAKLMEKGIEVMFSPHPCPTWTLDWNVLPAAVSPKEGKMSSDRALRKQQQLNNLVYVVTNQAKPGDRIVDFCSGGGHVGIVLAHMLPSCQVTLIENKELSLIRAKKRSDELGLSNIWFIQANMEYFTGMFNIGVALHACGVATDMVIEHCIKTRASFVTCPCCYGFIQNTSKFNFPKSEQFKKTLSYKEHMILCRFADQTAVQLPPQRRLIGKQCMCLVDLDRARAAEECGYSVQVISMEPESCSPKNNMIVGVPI
Chain of UniProt P17096 (P17096 whole entry, looked up): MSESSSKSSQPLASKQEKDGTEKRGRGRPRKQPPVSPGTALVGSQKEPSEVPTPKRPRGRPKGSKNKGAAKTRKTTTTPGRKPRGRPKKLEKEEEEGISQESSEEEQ

Row | Target | log2 fold change [1] | log2 fold change [2] | log2 fold change [3] | log2 fold change [4] | log2 fold change [5]
1 | IGF2BP2 (UniProt Q9Y6M1) | -0.016 | -0.239 (active) | 0.088 | 0 | 0.026
2 | GTPBP2 (UniProt Q9BX10) | 0.029 | -0.289 (active) | 0 | -0.003 | 0.056
3 | HMBOX1 isoform 5 (UniProt Q6NT76) | 0.004 | 0.093 | 0.025 | 0.02 | -0.063
4 | GRK6 isoform 2 (UniProt P43250) | 0.001 | -0.227 | 0.48 (active) | -0.012 | -0.123
5 | HLCS (UniProt P50747) | -0.048 | -0.054 | -0.012 | 0.004 | 0.009
6 | HSPB1 (UniProt P04792) | 0.019 | -0.013 | -0.027 | -0.001 | 0.013
7 | HAUS5 (UniProt O94927) | 0.031 | -0.416 (active) | 0.045 | -0.015 | 0.013
8 | HNRNPUL1 (UniProt Q9BUJ2) | -0.02 | 0.122 | 0.012 | -0.022 | -0.02
9 | KARS1 (UniProt Q15046) | 0.021 | -0.011 | 0.022 | -0.026 | 0.006
10 | HNRNPDL (UniProt O14979) | -0.032 | 0.133 | -0.01 | 0.01 | 0.01
11 | ILRUN (UniProt Q9H6K1) | 0.002 | -0.047 | 0.001 | -0.01 | -0.013
12 | HNRNPD isoform 2 (UniProt Q14103) | 0.018 | 0.155 | 0.009 | 0.063 | -0.006
13 | HK2 (UniProt P52789) | -0.018 | -0.443 (active) | 0.038 | 0.007 | 0.022
14 | IMMT (UniProt C9J406) | -0.084 | 0.174 | 0.092 | -0.002 | -0.172
15 | GON4L (UniProt Q3T8J9) | -0.051 | -0.162 | 0.066 | -0.076 | 0.067
16 | IMPDH2 (UniProt P12268) | 0.002 | -1.14 (active) | 0.004 | 0.004 | 0.014
17 | HSPA8 (UniProt E9PK54) | 0.068 | -0.004 | -0.037 | -0.022 | 0.012
18 | ILKAP (UniProt Q9H0C8) | -0.05 | -0.288 (active) | 0.053 | -0.024 | -0.001
19 | HMGN4 (UniProt O00479) | -0.095 | 0.192 | -0.012 | 0.067 | 0.163
20 | HNRNPM (UniProt P52272) | -0.008 | -0.235 (active) | 0.022 | -0.05 | 0.015
21 | HNRNPD (UniProt D6RF44) |  |  |  | -0.04 | 
22 | ISL2 (UniProt Q96A47) |  | -0.026 | 0.04 | 0.179 | 
23 | HDAC2 (UniProt Q92769) | 0.001 |  | -0.002 | 0.057 | -0.005
24 | GLB1 (UniProt P16278) | 0.003 | -0.013 | -0.03 | -0.043 | -0.018
25 | GPA33 (UniProt Q99795) | 0.041 | 0.14 | 0.051 |  | 0.017
26 | HSPBAP1 (UniProt Q96EW2) |  | -0.07 | 0.044 | -0.014 | -0.125
27 | GPLD1 (UniProt P80108) |  |  |  | 0.366 | 
28 | INF2 (UniProt Q27J81) | -0.023 | -0.333 (active) | -0.027 | 0.018 | -0.09

Row | Target | log2 fold change [1] | log2 fold change [2] | log2 fold change [3] | log2 fold change [4] | log2 fold change [5]
29 | GTPBP6 (UniProt O43824) | 0.069 |  |  |  | 0.255
30 | IPP (UniProt Q9Y573) | 0.04 | -0.633 (active) | 0.205 |  | 0.074
31 | ITPR2 (UniProt Q14571) |  | -0.965 (active) | 0.024 |  | 
32 | HDAC10 (UniProt Q969S8) | 0.147 | 0.211 | 0.156 | -0.032 | 0.053
33 | GNB1 (UniProt P62873) | 0.026 | 0.064 | 0.041 | -0.037 | 0.054
34 | HSD17B10 (UniProt Q99714) | 0.04 | -0.826 (active) | -0.011 | -0.025 | -0.004
35 | ITGB1BP2 (UniProt Q9UKP3) | 0.053 |  |  |  | 0.107
36 | HNRNPUL1 (UniProt M0R247) |  | 0.197 | -0.037 |  | 
37 | HMGA1 isoform 2 (UniProt P17096) |  | 0.205 | -0.047 | 0.128 | 
38 | GSTCD (UniProt Q8NEC7) | -0.025 | -0.356 (active) | 0.024 | -0.027 | -0.066
39 | IMPDH2 (UniProt H0Y4R1) | -0.044 |  |  | 0.05 | -0.042
40 | GSTM2 (UniProt P28161) | 0.017 | 0.323 (active) | 0.378 (active) |  | 0.044
41 | ITPRIP (UniProt Q8IWB1) |  | -0.33 | 0.095 |  | 
42 | H4C1 (UniProt P62805) | 0.043 | 0.09 | 0.007 | -0.038 | -0.057
43 | HMGN5 (UniProt Q5JSK9) |  |  |  |  | -0.187
44 | IGFBP4 (UniProt P22692) |  | 0.049 | -0.026 | 0.023 | 
45 | KIAA0930 isoform 2 (UniProt Q6ICG6) | 0.046 |  |  | -0.057 | 0.062
46 | HYDIN (UniProt Q4G0P3) | 0.028 |  |  |  | -0.005
47 | ILK (UniProt Q13418) | -0.047 | -0.343 (active) | 0.086 | 0.019 | 0.096
48 | GNB4 (UniProt Q9HAV0) |  | 0.006 | 0.017 | -0.059 | 0.029
49 | HNRNPM (UniProt M0QZM1) | 0.125 |  |  | 0.038 | 0
50 | IRS2 (UniProt Q9Y4H2) |  | -0.034 | -0.065 | 0.14 | 
51 | HSPA8 (UniProt E9PN89) |  | -0.01 | 0.016 | -0.017 | -0.024
52 | HOMER3 (UniProt Q9NSC5) |  |  |  | -0.022 | 
53 | H3-3A (UniProt P84243) | 0.021 | -0.077 | 0 | 0.026 | -0.035
54 | JAK3 (UniProt P52333) | -0.319 |  |  | -0.002 | 
55 | ICAM2 (UniProt P13598) | -0.016 | 0.148 | -0.029 | -0.021 | -0.018
